How the values were obtained:
Test in all cases: DAPPL (digital affinity profiling via proximity ligation, sequencing); 10 mM Tris-HCl pH 7.5, 50 mM NaCl, 1 mM DTT, 4% glycerol, room temperature, 30 min; GST-TFs on glutathione beads, 16-mer random dsDNA library, 0.1% formaldehyde crosslink after washing; high values mean tight binding
Conditions in all cases: protein: recombinant; tags: N-terminal GST; dsDNA, one strand shown
[1] = target: T1, FLI1 (Homo sapiens, UniProt Q01543 1-452)
T1 sequence: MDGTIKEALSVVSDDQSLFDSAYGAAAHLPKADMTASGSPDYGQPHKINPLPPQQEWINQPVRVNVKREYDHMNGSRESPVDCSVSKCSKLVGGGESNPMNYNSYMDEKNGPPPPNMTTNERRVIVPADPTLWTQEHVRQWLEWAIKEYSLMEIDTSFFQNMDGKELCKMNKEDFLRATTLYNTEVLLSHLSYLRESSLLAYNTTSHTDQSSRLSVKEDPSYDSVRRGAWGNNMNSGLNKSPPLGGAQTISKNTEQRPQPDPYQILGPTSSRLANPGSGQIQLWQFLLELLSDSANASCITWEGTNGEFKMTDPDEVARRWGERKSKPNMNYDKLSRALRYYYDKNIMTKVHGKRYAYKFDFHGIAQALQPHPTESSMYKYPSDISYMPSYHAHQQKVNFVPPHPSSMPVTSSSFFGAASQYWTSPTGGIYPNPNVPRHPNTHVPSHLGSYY
In short: (§1)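 Binding signal is given per hexamer as its read frequency for a factor divided by its frequency in the tag-only sample. GST-fused human transcription factors were expressed in yeast, captured on glutathione beads, barcoded with DNA and pooled with that sample, then incubated with 200 nmole of a 16-mer random double-stranded DNA library in Tris/NaCl/DTT/glycerol buffer for 30 min at room temperature. The pools were then washed, crosslinked, proximity-ligated, amplified by PCR and sequenced on an Illumina NextSeq500.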

[2] = target: T2, ELK1 (Homo sapiens, UniProt P19419 1-428)
T2 sequence: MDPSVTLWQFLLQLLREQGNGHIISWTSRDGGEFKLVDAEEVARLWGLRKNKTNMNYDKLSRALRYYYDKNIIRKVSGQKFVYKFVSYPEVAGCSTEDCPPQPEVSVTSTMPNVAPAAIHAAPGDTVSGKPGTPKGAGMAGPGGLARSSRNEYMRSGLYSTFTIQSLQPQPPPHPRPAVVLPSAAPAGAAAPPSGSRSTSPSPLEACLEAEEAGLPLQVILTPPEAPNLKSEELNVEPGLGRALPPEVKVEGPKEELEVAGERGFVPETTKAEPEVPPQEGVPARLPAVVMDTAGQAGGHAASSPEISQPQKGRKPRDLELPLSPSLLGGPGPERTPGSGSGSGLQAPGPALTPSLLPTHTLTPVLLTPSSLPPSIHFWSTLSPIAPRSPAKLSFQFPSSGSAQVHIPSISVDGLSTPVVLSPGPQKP
In short: as §1

[3] = target: T3, GABPA (Homo sapiens, UniProt Q06546 1-454)
T3 sequence: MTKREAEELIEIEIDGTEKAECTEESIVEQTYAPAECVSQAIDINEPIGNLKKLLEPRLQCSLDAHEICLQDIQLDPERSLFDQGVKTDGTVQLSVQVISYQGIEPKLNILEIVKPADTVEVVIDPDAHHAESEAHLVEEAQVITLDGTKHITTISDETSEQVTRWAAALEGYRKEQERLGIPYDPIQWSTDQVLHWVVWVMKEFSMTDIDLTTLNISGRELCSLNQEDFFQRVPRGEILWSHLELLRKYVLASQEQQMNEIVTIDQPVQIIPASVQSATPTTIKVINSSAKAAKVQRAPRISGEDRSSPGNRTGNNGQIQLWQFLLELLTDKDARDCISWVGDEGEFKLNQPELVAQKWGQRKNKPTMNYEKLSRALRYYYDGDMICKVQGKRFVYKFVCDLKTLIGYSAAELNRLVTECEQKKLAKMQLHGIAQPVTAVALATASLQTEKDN
In short: as §1

[4] = target: T4, ERG (Homo sapiens, UniProt P11308 1-479)
T4 sequence: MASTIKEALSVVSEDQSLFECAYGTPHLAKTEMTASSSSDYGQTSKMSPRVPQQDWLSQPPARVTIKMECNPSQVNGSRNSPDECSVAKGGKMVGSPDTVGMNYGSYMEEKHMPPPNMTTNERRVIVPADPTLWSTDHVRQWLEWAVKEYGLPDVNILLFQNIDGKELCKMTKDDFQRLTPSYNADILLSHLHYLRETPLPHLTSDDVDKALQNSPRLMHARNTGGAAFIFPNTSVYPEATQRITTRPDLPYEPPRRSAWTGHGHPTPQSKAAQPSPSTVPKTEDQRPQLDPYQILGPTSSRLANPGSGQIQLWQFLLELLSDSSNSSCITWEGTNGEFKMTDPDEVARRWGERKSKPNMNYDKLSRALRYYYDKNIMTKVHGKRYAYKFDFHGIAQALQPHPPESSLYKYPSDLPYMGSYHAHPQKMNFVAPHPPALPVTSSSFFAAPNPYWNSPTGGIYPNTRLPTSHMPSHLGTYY
In short: as §1

[5] = target: ELF1 (Homo sapiens, UniProt P32519 1-619)
In short: as §1

[6] = target: T5, EHF (Homo sapiens, UniProt Q9NZC4 1-300)
T5 sequence: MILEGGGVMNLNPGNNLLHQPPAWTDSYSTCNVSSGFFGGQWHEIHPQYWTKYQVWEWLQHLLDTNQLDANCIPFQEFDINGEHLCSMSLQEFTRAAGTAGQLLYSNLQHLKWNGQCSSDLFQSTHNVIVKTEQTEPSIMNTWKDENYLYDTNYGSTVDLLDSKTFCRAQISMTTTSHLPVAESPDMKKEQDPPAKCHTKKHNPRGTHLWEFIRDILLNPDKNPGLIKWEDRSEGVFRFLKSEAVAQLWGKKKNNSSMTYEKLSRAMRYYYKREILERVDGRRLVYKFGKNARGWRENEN
In short: as §1

[7] = target: SPI1 (Homo sapiens, UniProt P17947 1-270)
In short: as §1

[8] = target: SPIB (Homo sapiens, UniProt Q01892 1-262)
In short: as §1

[9] = target: T6, ELK3 (Homo sapiens, UniProt P41970 1-407)
T6 sequence: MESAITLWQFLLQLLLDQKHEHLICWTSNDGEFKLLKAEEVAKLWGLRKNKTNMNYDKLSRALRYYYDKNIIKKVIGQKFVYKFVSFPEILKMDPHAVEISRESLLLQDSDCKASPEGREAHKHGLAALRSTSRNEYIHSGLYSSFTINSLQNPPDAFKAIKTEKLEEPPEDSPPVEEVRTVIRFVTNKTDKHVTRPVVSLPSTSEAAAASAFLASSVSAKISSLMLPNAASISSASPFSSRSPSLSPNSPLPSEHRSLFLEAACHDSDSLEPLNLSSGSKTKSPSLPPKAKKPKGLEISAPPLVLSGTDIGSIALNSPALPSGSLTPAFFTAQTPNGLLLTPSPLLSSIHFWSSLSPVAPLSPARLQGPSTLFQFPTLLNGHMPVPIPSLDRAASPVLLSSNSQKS
In short: as §1

SPIB, sequence (Q01892 whole entry): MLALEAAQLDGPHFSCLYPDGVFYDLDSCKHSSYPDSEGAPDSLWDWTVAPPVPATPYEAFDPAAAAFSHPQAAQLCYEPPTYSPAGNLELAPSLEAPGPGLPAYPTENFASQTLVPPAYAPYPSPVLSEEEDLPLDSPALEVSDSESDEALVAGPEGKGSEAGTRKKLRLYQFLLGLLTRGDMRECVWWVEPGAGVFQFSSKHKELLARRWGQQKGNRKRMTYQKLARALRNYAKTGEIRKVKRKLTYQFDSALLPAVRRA
ELF1, sequence (P32519 whole entry): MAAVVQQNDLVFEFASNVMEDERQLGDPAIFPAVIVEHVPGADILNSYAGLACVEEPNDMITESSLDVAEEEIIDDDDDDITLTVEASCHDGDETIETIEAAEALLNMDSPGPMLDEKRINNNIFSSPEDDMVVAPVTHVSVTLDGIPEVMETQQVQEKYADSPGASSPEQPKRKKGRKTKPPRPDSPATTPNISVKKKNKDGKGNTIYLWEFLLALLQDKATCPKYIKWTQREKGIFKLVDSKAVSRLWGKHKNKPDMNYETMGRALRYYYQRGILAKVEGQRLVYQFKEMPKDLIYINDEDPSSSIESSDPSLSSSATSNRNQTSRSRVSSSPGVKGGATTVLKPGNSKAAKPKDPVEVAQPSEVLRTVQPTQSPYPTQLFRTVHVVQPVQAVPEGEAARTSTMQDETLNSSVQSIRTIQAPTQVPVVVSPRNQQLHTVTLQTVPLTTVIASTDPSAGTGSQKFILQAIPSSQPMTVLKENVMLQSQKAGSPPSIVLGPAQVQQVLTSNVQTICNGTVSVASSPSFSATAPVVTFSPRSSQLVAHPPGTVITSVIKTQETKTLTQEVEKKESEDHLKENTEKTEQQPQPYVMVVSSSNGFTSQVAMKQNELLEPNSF

| Sequence | binding signal [1] | binding signal [2] | binding signal [3] | binding signal [4] | binding signal [5] | binding signal [6] | binding signal [7] | binding signal [8] | binding signal [9] |
| --- | --- | --- | --- | --- | --- | --- | --- | --- | --- |
| TACGGA | 1.26 fold enrichment (6-mer frequency, TF over GST control) | 1.25 fold enrichment (6-mer frequency, TF over GST control) | 1.21 fold enrichment (6-mer frequency, TF over GST control) | 1.37 fold enrichment (6-mer frequency, TF over GST control) | 1.3 fold enrichment (6-mer frequency, TF over GST control) | 1.45 fold enrichment (6-mer frequency, TF over GST control) | 1.56 fold enrichment (6-mer frequency, TF over GST control) | 1.48 fold enrichment (6-mer frequency, TF over GST control) | 1.43 fold enrichment (6-mer frequency, TF over GST control) |
| CCCCTT | 1.48 fold enrichment (6-mer frequency, TF over GST control) | 1.55 fold enrichment (6-mer frequency, TF over GST control) | 1.44 fold enrichment (6-mer frequency, TF over GST control) | 1.54 fold enrichment (6-mer frequency, TF over GST control) | 1.53 fold enrichment (6-mer frequency, TF over GST control) | 1.62 fold enrichment (6-mer frequency, TF over GST control) | 2.01 fold enrichment (6-mer frequency, TF over GST control) | 1.53 fold enrichment (6-mer frequency, TF over GST control) | 1.51 fold enrichment (6-mer frequency, TF over GST control) |
| ATTGCC | 1.28 fold enrichment (6-mer frequency, TF over GST control) | 1.27 fold enrichment (6-mer frequency, TF over GST control) | 1.28 fold enrichment (6-mer frequency, TF over GST control) | 1.14 fold enrichment (6-mer frequency, TF over GST control) | 1.21 fold enrichment (6-mer frequency, TF over GST control) | 1.24 fold enrichment (6-mer frequency, TF over GST control) | 1.15 fold enrichment (6-mer frequency, TF over GST control) | 1.26 fold enrichment (6-mer frequency, TF over GST control) | 1.15 fold enrichment (6-mer frequency, TF over GST control) |
| ACCATC | 1.18 fold enrichment (6-mer frequency, TF over GST control) | 1.14 fold enrichment (6-mer frequency, TF over GST control) | 1.19 fold enrichment (6-mer frequency, TF over GST control) | 1.1 fold enrichment (6-mer frequency, TF over GST control) | 1.21 fold enrichment (6-mer frequency, TF over GST control) | 1.12 fold enrichment (6-mer frequency, TF over GST control) | 1.15 fold enrichment (6-mer frequency, TF over GST control) | 1.07 fold enrichment (6-mer frequency, TF over GST control) | 1.24 fold enrichment (6-mer frequency, TF over GST control) |
| GGTCCC | 1.13 fold enrichment (6-mer frequency, TF over GST control) | 1.21 fold enrichment (6-mer frequency, TF over GST control) | 1.16 fold enrichment (6-mer frequency, TF over GST control) | 1.21 fold enrichment (6-mer frequency, TF over GST control) | 1.17 fold enrichment (6-mer frequency, TF over GST control) | 1.19 fold enrichment (6-mer frequency, TF over GST control) | 1.1 fold enrichment (6-mer frequency, TF over GST control) | 1.31 fold enrichment (6-mer frequency, TF over GST control) | 1.16 fold enrichment (6-mer frequency, TF over GST control) |
| CAAGCA | 1.1 fold enrichment (6-mer frequency, TF over GST control) | 1.1 fold enrichment (6-mer frequency, TF over GST control) | 1.14 fold enrichment (6-mer frequency, TF over GST control) | 1.07 fold enrichment (6-mer frequency, TF over GST control) | 1.18 fold enrichment (6-mer frequency, TF over GST control) | 1.02 fold enrichment (6-mer frequency, TF over GST control) | 1.07 fold enrichment (6-mer frequency, TF over GST control) | 1.06 fold enrichment (6-mer frequency, TF over GST control) | 1.1 fold enrichment (6-mer frequency, TF over GST control) |
| CGTATG | 1.1 fold enrichment (6-mer frequency, TF over GST control) | 1.1 fold enrichment (6-mer frequency, TF over GST control) | 1.08 fold enrichment (6-mer frequency, TF over GST control) | 1.03 fold enrichment (6-mer frequency, TF over GST control) | 1.1 fold enrichment (6-mer frequency, TF over GST control) | 1.1 fold enrichment (6-mer frequency, TF over GST control) | 1.07 fold enrichment (6-mer frequency, TF over GST control) | 1.09 fold enrichment (6-mer frequency, TF over GST control) | 1.13 fold enrichment (6-mer frequency, TF over GST control) |
| ATACTC | 1.29 fold enrichment (6-mer frequency, TF over GST control) | 1.32 fold enrichment (6-mer frequency, TF over GST control) | 1.48 fold enrichment (6-mer frequency, TF over GST control) | 1.3 fold enrichment (6-mer frequency, TF over GST control) | 1.38 fold enrichment (6-mer frequency, TF over GST control) | 1.33 fold enrichment (6-mer frequency, TF over GST control) | 1.26 fold enrichment (6-mer frequency, TF over GST control) | 1.32 fold enrichment (6-mer frequency, TF over GST control) | 1.3 fold enrichment (6-mer frequency, TF over GST control) |

Source: paper PMC7862700, “An all-to-all approach to the identification of sequence-specific readers for epigenetic DNA modifications on cytosine”
